# This is a sample that favours compounds with a hit; in the whole collection about 3% have one here.
# Insulin prom inh = inhibitors of insulin promoter-driven GFP, primary screen, imaging, TRM-6 cells (human fetal islet line), eGFP reporter, cell count; reporter expression induced with tamoxifen; inhibition, % at 2 µM; 0.9% of 130,000 active; AID 1273, 2008;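 active means inhibition above the mean plus 3 SD, with well images judged a real hit on visual review, cut at about 60% in these data, passing the limit was not always enough; inconclusive means inhibition over the cutoff but images rejected on review; inactive means inhibition not above the cutoff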
# SDO1 yeast rescue = growth rescue of sdo1-depleted yeast, primary screen, S. cerevisiae, bone marrow failure model | S. cerevisiae sdo1-depleted JHY4D growth rescue, OD600 30 h; active compounds read high; pdr5 snq2 efflux-pump mutant strain | z-score at 10 µM | 0.21% of 140,000 active;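 active means z-score above 3 at both the 24 hr and the 30 hr optical density reads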;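 further: z-score against mean and SD of all compound wells on the same plate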
# Measles CPE = compounds protecting cells from measles virus cytopathic effect, primary screen, measles RdRp inhibitor project, single point, MLSMR library, absorbance; 1.5% of 140,000 active; AID 841, 2007; Measles virus-infected cells, CPE protection; protection (pct of control), % at 4 µM; in the data active means protection mostly above about 24%, no sharp cut-off; inactive means mostly below about 26%
# ROMK mod = ROMK potassium channel modulators, primary screen, cell-based, thallium flux, MLSMR library. ATP-sensitive inward rectifier potassium channel 1 (Homo sapiens), P48048. Tet-inducible ROMK, thallium flux fluorescence; actives lie on both sides. B-score at 10 µM. 2% of 130,000 active. AID 1918, 2009;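 active means signal ratio slope over the read window, or its plate-corrected B-score, at least 3 SD from the plate mean, either direction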;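 further: B-score of the F/F0 ratio slope over 7 to 12 s after thallium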
# Target sequence (P48048 whole entry, looked up): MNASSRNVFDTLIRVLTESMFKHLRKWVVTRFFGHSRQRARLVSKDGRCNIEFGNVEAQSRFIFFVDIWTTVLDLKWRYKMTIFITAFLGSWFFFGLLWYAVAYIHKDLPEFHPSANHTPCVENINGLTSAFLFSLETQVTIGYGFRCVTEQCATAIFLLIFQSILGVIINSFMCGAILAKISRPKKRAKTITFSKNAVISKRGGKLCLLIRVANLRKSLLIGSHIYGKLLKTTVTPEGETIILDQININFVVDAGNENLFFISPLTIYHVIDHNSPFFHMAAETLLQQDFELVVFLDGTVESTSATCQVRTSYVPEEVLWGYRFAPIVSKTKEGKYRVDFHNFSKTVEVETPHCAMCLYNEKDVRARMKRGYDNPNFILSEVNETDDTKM
# ROMK retest = ROMK channel modulator hit retest, confirmation, cell-based, thallium flux, duplicate, resupplied hits. shares compounds with ROMK mod. fluorescence ratio; active compounds read low. normalized thallium flux (F/F0 slope) at 10 µM. 54% of 3,000 active. AID 1917, 2009;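 active means Flux at 10 µM at least 3 SD below or above vehicle control mean in one or both replicates; inconclusive means no clear call, values can overlap the other calls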
# Starred values were filed as active, the others as inactive; ? = inconclusive; . = no result given.
SMILES,Insulin prom inh,SDO1 yeast rescue,Measles CPE,ROMK mod,ROMK retest
NC(=O)c1ccc(NC(=O)CSc2nnc(-c3ccccn3)n2N)cc1,36,.,.,0.67,.
CC1C(=NO)C(C)C(c2ccc(N(C)C)cc2)NC1c1ccc(N(C)C)cc1 (configuration not stated),.,0.42,14,-4.4*,0.067*
Cc1ccc(S(=O)(=O)n2nc(C)cc2C)cc1,25,0.6,8,-0.47,.
COC(=O)C(Cc1ccccc1)NC(=O)c1cccc(S(=O)(=O)N(C)C)c1 (configuration not stated),.,.,.,0.37,.
O=[N+]([O-])c1ccc2c(c1)/C(=N\O)c1ccccc1-2,.,.,.,-2.9*,?
O=c1c2ccccc2sn1-c1nccs1,39,.,.,-3.7*,0.071
CC(NC(=O)COC(=O)/C=C/c1cccc(C(F)(F)F)c1)c1ccccc1 (configuration not stated),0,0.21,16,-0.14,.
COC(=O)c1c(-c2cccc(OC)c2)csc1N,.,-0.62,5,.,.
Cc1ccc(S(=O)(=O)Nc2ccccc2C(=O)Nc2nc(-c3ccc(F)cc3)cs2)cc1,5,-2.3,5,.,0.057*
O=C(CSc1nnc(NC(=O)C2CCC2)s1)NC1CC1,-11,1.2,4,-0.62,.
Clc1nssc1=Nc1ccc(Br)cc1,21,.,.,0.017,.
N#C/C(=C\c1ccc(-c2ccc(C(=O)O)cc2)o1)C(=O)NCC1CCCO1 (configuration not stated),0,0.04,13,1.3,.
O=[N+]([O-])c1ccc2nc(CCCc3nc4ccc([N+](=O)[O-])cc4[nH]3)[nH]c2c1,.,.,.,-6.9*,0.027*
CCN1CCCc2cc(CN(CCN3CCOCC3)C(=O)Nc3ccc(C)c(C)c3)ccc21,50,-1.1,15,-3.5*,0.056*
O=C1NC(=O)/C(=C\c2ccc(N3CCOCC3)o2)N1,.,.,.,-3.6*,?
CCOc1ccc(NC(=O)N[C@@H](CCSC)C(=O)OC)cc1,53,0.99,3,2.4*,?
O=CNC(Cc1ccccc1)C(=O)O (configuration not stated),7,0.1,1,2.2*,0.075
CCCOc1ccc(C(=O)C(CN2CCCC2)c2ccccc2)cc1 (configuration not stated),?,-1.7,3,-1.7,.
COc1ccc2c(c1OC)C(=O)OC2Nc1nc(-c2cc3ccccc3oc2=O)cs1 (configuration not stated),-52,1.1,12,.,0.04*
NNC(=O)C(Cc1c[nH]c2ccccc12)NC(=O)c1ccccc1 (configuration not stated),.,.,.,-0.52,.
Clc1cc(Br)ccc1OCCCNCc1ccccc1,0,-1.2,9,-4.3*,0.059*
O=C(O)CCC(NC(=O)C1CCCN1C(=O)OCc1ccccc1)C(=O)O (configuration not stated),.,.,.,1.5*,0.084
CC(C)(C)Nc1nc(Cl)nc(NC(C)(C)C)n1,-7,-0.34,38,.,.
COC(=O)CNC(=O)CSc1nc(N)cc(=O)[nH]1,-53,0.66,11,-0.012,.
Cc1ccc(C(=O)NNC(=O)CCC(=O)Nc2cccc(Cl)c2C)cc1,-56,2.3,4,.,.
SMILES,Insulin prom inh,SDO1 yeast rescue,Measles CPE,ROMK mod,ROMK retest
CCC(CNc1cc(OC)cc2cccnc12)NC1CCCCC1 (configuration not stated),.,.,.,.,0.054*
O=C(CSCc1ccc(F)cc1)NCc1ccc(F)cc1,0,.,.,3*,0.079
COc1cccc(CN2C(=O)c3cccc(N)c3C2=O)c1,30,-0.98,5,-2.1*,0.057*
COc1ccccc1-c1ccc(/C=C2/C=C(C)OC2=O)o1,11,-1.3,4,-1.1,.
Cc1cc(N2CCOCC2)ccc1/C=C\[N+](=O)[O-],29,-0.83,6,-4.5*,0.05*
Cc1cc(C)c(C)c(S(=O)(=O)N2CCC(C(=O)Nc3ccccc3N3CCOCC3)CC2)c1C,-13,-0.01,10,-0.73,.
CC1=NN(c2ccccc2)C(=O)/C1=C\C=C1/N(C)c2ccccc2C1(C)C,.,-2.1,11,.,0.08
NNC(=O)c1cc2c(N3CCC(Cc4ccccc4)CC3)ncnc2s1,-33,.,.,-4.5*,0.073
NS(=O)(=O)c1ccc(NC(=O)C2C3C=CC(C3)C2C(=O)O)cc1 (configuration not stated),.,.,.,0.59,.
CSc1nc(=O)n2cc(C)ccc2n1,8,.,.,0.063,.
N#Cc1cccc(N=c2ssnc2Cl)c1,-7,.,.,-3.9*,0.065*
Cc1ccc(SCC(=O)OCn2nnc3ccccc3c2=O)cc1C,17,0.39,26,0.31,.
Cc1cccc2nc(CSc3nnc4ccccn34)cn12,-37,-0.03,16,0.39,.
CCCc1ccc(Oc2cn[nH]c2-c2ccc(O)c(C)c2O)cc1,-16,-2.6,8,-4*,0.058*
Cc1ccc(OCC(O)CN2CCN(CC(O)COC(C)C)CC2)c(C(C)(C)C)c1 (configuration not stated),-200,-0.05,3,-3.7*,0.062*
Cc1ccc(C(=O)NCc2ccco2)cc1Br,-10,0.66,23,.,.
CN(/C=C/C(=C\C=[N+](C)c1ccccc1)OCCCS(=O)(=O)[O-])c1ccccc1,.,.,.,-3.1*,0.061*
C/C(=N\NC(=O)CCc1ccc(S(=O)(=O)N2CCOCC2)cc1)c1ccccc1Cl,.,.,.,2.3,.
COc1ccccc1NC(=O)N1CCC(c2nc3ccccc3o2)CC1,.,.,.,0.091,.
COc1ccccc1NS(=O)(=O)c1cccc(C(=O)N/N=C2\CC(=O)CC(C)(C)C2)c1,-10,1.6,17,0.3,.
O=C1CC(c2ccco2)CC2=C1C1c3ccccc3C(=O)N1c1ccccc1N2 (configuration not stated),-50,-1.5,2,6.9*,0.098*
CCN(CC)CC(O)COc1ccccc1C(=O)CCc1ccccc1 (configuration not stated),.,.,.,-0.9,.
Cc1nnc(NC(=O)CSc2nnc(NC(=O)C(C)(C)C)s2)s1,11,.,.,1.2,.
COc1cccc(C(=O)NCc2n[nH]c(=S)n2-c2cccc(C)c2)c1,.,0.44,8,1.5,.
O=C(CNC(=O)c1cccc(F)c1)OCC(=O)N1CCCCC1,.,0.43,6,.,.
SMILES,Insulin prom inh,SDO1 yeast rescue,Measles CPE,ROMK mod,ROMK retest
Cc1scc2c1N(C(=O)CN1CCN(C)CC1)c1ccccc1NC2=O,13,.,.,3.1*,0.075
CC(C)C1CC(CCNCc2ccc3c(c2)OCO3)(c2ccccc2)CCO1 (configuration not stated),.,.,.,-2.9*,0.055*
CCOc1ccc(-n2cc(C(=O)c3cc(Cl)ccc3O)cc(C#N)c2=O)cc1,-5,.,.,-0.84,.
COc1ccc(NS(=O)(=O)c2ccc(N3CCCC3=O)cc2)cn1,7,.,.,2.3*,0.081
CCOC(=O)c1cc(C#N)c(N2CCN(c3ccc(OC)cc3)CC2)[nH]c1=O,.,.,.,0.46,.
CC(C)c1ccc2oc(-c3ccc(N)cc3)nc2c1,67,-2.1,27,.,0.081
COc1ccc(C2NC(c3ccc(OC)cc3)C(c3ccccc3)C(=O)C2c2ccccc2)cc1 (configuration not stated),-21,-0.08,15,0.28,.
O=C(NCCCCc1ccccc1)C12CN(Cc3ccccc3)CC1C(c1ccc([N+](=O)[O-])cc1)=NO2 (configuration not stated),-18,-0.36,17,.,.
COc1ccc(CCNC(=O)c2cc(-c3cc(C)ccc3O)n[nH]2)cc1OC,7,0.48,10,.,.
O=C(Nc1ccccc1)N(C1=NCCCCS1)c1ccccc1,.,-0.06,7,.,0.073

# Screens (PubChem)
